Test results as given in PubChem BioAssay AID1159580 (chemical genetic matrix, 2015).
Among all 5,500 compounds or so, about 2,000 (36%) were called active. Inconclusive results (about 18%) are left out. Cut-off read from the data, not from the text of the source: active = normalized growth mostly below about 0.91 (no sharp cut-off); inconclusive = no clear call, values can overlap the other calls; inactive = mostly above about 0.92. This is one part of the list.

Assay: chemical genetic growth profiling, strain panel (AID 1159580);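 note: tested at 20 µM; growth read once vehicle control cultures reached saturation at 30 °C; 1 = growth at the plate median or of vehicle wells; lower values mean less growth of the strain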
Conditions: growth OD
[1] = S. cerevisiae deletion strains, locus YAL013W, strain DEP1, hits give low values
[2] = S. cerevisiae deletion strains, locus YBR229C, strain ROT2, hits give low values
[3] = S. cerevisiae deletion strains, locus YCL061C, strain MRC1, hits give low values
[4] = S. cerevisiae deletion strains, locus YDL101C, strain DUN1, hits give low values
[5] = S. cerevisiae deletion strains, locus YDR150W, strain NUM1, hits give low values
[6] = S. cerevisiae deletion strains, locus YEL061C, strain CIN8, hits give low values
[7] = S. cerevisiae deletion strains, locus YGR078C, strain PAC10, hits give low values
[8] = S. cerevisiae deletion strains, locus YHR030C, strain SLT2, hits give low values
[9] = S. cerevisiae deletion strains, locus YHR087W, strain rtc3, hits give low values
[10] = S. cerevisiae deletion strains, locus YJL187C, strain SWE1, hits give low values
[11] = S. cerevisiae deletion strains, locus YJR043C, strain POL32, hits give low values
[12] = S. cerevisiae deletion strains, locus YJR075W, strain HOC1, hits give low values
[13] = S. cerevisiae deletion strains, locus YLR039C, strain RIC1, hits give low values
[14] = S. cerevisiae deletion strains, locus YLR058C, strain SHM2 (second series), hits give low values
[15] = S. cerevisiae deletion strains, locus YLR085C, strain ARP6, hits give low values
[16] = S. cerevisiae deletion strains, locus YLR262C, strain YPT6, hits give low values
[17] = S. cerevisiae deletion strains, locus YML094W, strain GIM5, hits give low values
[18] = S. cerevisiae deletion strains, locus YMR219W, strain ESC1, hits give low values
[19] = S. cerevisiae deletion strains, locus YMR263W, strain SAP30, hits give low values
[20] = S. cerevisiae deletion strains, locus YMR307W, strain GAS1, hits give low values
[21] = S. cerevisiae deletion strains, locus YNL153C, strain GIM3, hits give low values
[22] = S. cerevisiae deletion strains, locus YNL298W, strain CLA4 (second series), hits give low values
[23] = S. cerevisiae deletion strains, locus YNL322C, strain KRE1, hits give low values
[24] = S. cerevisiae deletion strains, locus YNR030W, strain Alg12, hits give low values
[25] = S. cerevisiae deletion strains, locus YPL241C, strain CIN2, hits give low values
[26] = S. cerevisiae deletion strains, locus YPR135W, strain CTF4, hits give low values

Measured: normalized growth

O=C(NC1Cc2ccccc2C1)c1cncc(Br)c1
inactive: [1] 1 | [2] 0.992 | [3] 0.982 | [4] 1 | S. cerevisiae deletion strains, locus YDL134C, strain PPH21, hits give low values 1.05 | [5] 0.937 | [6] 0.99 | [7] 0.994 | S. cerevisiae deletion strains, locus YGR229C, strain SMI1, hits give low values 0.985 | [8] 0.848 | [9] 0.985 | [10] 1.01 | [11] 0.994 | [12] 0.982 | S. cerevisiae deletion strains, locus YKL190W, strain CNB1, hits give low values 0.99 | [13] 1.03 | [14] 0.985 | [15] 0.952 | [16] 0.992 | [17] 0.98 | [18] 0.991 | [19] 0.984 | [20] 0.912 | [21] 0.994 | [22] 0.966 | [23] 0.995 | [24] 0.982 | S. cerevisiae deletion strains, locus YPL055C, strain LGE1, hits give low values 0.982 | [25] 0.98 | [26] 0.836 | S. cerevisiae strains, strain wild type, hits give low values 0.988

N#C/C(NCc1cccs1)=C(\C#N)NCc1c(F)cccc1Cl
inactive: [1] 0.958 | [2] 0.977 | [3] 0.97 | [4] 0.979 | [5] 0.899 | [6] 0.998 | [7] 0.973 | [8] 0.919 | [9] 0.991 | [10] 1 | [11] 0.988 | [12] 0.97 | [13] 0.939 | [14] 0.972 | [15] 0.957 | [16] 0.969 | [17] 0.964 | [18] 0.986 | [19] 0.947 | [20] 0.919 | [21] 0.993 | [22] 0.959 | [23] 0.969 | [24] 0.964 | S. cerevisiae deletion strains, locus YOL006C, strain TOP1, hits give low values 1.01 | [25] 0.973 | [26] 0.962

O=C(CSCc1csc2ccccc12)Nc1ccc(F)c(Cl)c1
active: [8] 0.821 | S. cerevisiae deletion strains, locus YLR113W, strain HOG1, hits give low values 0.68 | S. cerevisiae deletion strains, locus YPL256C, strain CLN2, hits give low values 0.754
inactive: S. cerevisiae deletion strains, locus YAR019C, strain CDC15, hits give low values 0.978 | S. cerevisiae deletion strains, locus YBL105C, strain PKC1, hits give low values 0.977 | S. cerevisiae deletion strains, locus YBR135W, strain CKS1, hits give low values 0.973 | S. cerevisiae deletion strains, locus YBR136W, strain MEC1, hits give low values 0.981 | S. cerevisiae deletion strains, locus YBR160W, strain CDC28, hits give low values 0.974 | S. cerevisiae deletion strains, locus YDL017W, strain CDC7, hits give low values 0.98 | S. cerevisiae deletion strains, locus YDL028C, strain MPS1, hits give low values 0.982 | [4] 0.999 | S. cerevisiae deletion strains, locus YDL108W, strain KIN28, hits give low values 0.973 | S. cerevisiae deletion strains, locus YDL132W, strain cdc53, hits give low values 0.982 | S. cerevisiae deletion strains, locus YDL214C, strain PRR2, hits give low values 0.885 | S. cerevisiae deletion strains, locus YDR052C, strain DBF4, hits give low values 0.99 | S. cerevisiae deletion strains, locus YDR054C, strain cdc34, hits give low values 0.97 | S. cerevisiae deletion strains, locus YDR226W, strain ADK1, hits give low values 0.986 | S. cerevisiae deletion strains, locus YDR477W, strain SNF1, hits give low values 0.909 | S. cerevisiae deletion strains, locus YER123W, strain YCK3, hits give low values 0.884 | S. cerevisiae deletion strains, locus YER133W, strain GLC7, hits give low values 0.921 | S. cerevisiae deletion strains, locus YFL009W, strain cdc4, hits give low values 0.978 | S. cerevisiae deletion strains, locus YFL029C, strain CAK1, hits give low values 0.975 | S. cerevisiae deletion strains, locus YFR003C, strain YPI1, hits give low values 0.978 | S. cerevisiae deletion strains, locus YFR019W, strain FAB1, hits give low values 0.93 | S. cerevisiae deletion strains, locus YFR028C, strain CDC14, hits give low values 0.975 | S. cerevisiae deletion strains, locus YGR040W, strain KSS1, hits give low values 0.917 | S. cerevisiae deletion strains, locus YGR052W, strain FMP48, hits give low values 0.925 | S. cerevisiae deletion strains, locus YGR092W, strain DBF2, hits give low values 0.878 | S. cerevisiae deletion strains, locus YHR079C, strain IRE1, hits give low values 0.858 | S. cerevisiae deletion strains, locus YHR082C, strain KSP1, hits give low values 0.896 | S. cerevisiae deletion strains, locus YHR205W, strain SCH9, hits give low values 0.845 | S. cerevisiae deletion strains, locus YIL147C, strain SLN1, hits give low values 0.984 | S. cerevisiae deletion strains, locus YJL095W, strain BCK1, hits give low values 0.877 | S. cerevisiae deletion strains, locus YJL128C, strain PBS2, hits give low values 0.946 | S. cerevisiae deletion strains, locus YJL157C, strain FAR1, hits give low values 0.875 | S. cerevisiae deletion strains, locus YJR016C, strain ILV3, hits give low values 0.972 | S. cerevisiae deletion strains, locus YJR066W, strain TOR1 (second series), hits give low values 0.893 | S. cerevisiae deletion strains, locus YJR066W, strain TOR1, hits give low values 0.889 | S. cerevisiae deletion strains, locus YKL048C, strain ELM1, hits give low values 0.952 | S. cerevisiae deletion strains, locus YKL067W, strain YNK1, hits give low values 0.897 | S. cerevisiae deletion strains, locus YKL101W, strain HSL1, hits give low values 0.89 | S. cerevisiae deletion strains, locus YKL193C, strain SDS22, hits give low values 0.977 | S. cerevisiae deletion strains, locus YKL203C, strain TOR2, hits give low values 0.96 | S. cerevisiae deletion strains, locus YLR133W, strain CKI1, hits give low values 0.899 | S. cerevisiae deletion strains, locus YLR403W, strain SFP1, hits give low values 0.889 | S. cerevisiae deletion strains, locus YML070W, strain DAK1, hits give low values 0.849 | S. cerevisiae deletion strains, locus YMR001C, strain CDC5, hits give low values 0.977 | S. cerevisiae deletion strains, locus YMR205C, strain PFK2 (second series), hits give low values 0.904 | S. cerevisiae deletion strains, locus YMR277W, strain FCP1, hits give low values 0.978 | S. cerevisiae deletion strains, locus YNL006W, strain LST8, hits give low values 0.978 | S. cerevisiae deletion strains, locus YNL020C, strain ARK1, hits give low values 0.887 | S. cerevisiae deletion strains, locus YNL161W, strain CBK1, hits give low values 0.977 | S. cerevisiae deletion strains, locus YNL183C, strain NPR1, hits give low values 0.879 | S. cerevisiae deletion strains, locus YNL207W, strain RIO2, hits give low values 0.974 | S. cerevisiae deletion strains, locus YNL222W, strain SSU72, hits give low values 0.966 | S. cerevisiae deletion strains, locus YNL307C, strain MCK1 (second series), hits give low values 0.877 | S. cerevisiae deletion strains, locus YOL078W, strain AVO1, hits give low values 0.979 | S. cerevisiae deletion strains, locus YOL136C, strain PFK27, hits give low values 0.843 | S. cerevisiae deletion strains, locus YOR061W, strain CKA2, hits give low values 0.895 | S. cerevisiae deletion strains, locus YOR119C, strain RIO1, hits give low values 0.965 | S. cerevisiae deletion strains, locus YOR231W, strain MKK1, hits give low values 0.814 | S. cerevisiae deletion strains, locus YOR329C, strain SCD5, hits give low values 0.982 | S. cerevisiae deletion strains, locus YPL031C, strain PHO85, hits give low values 0.906 | S. cerevisiae deletion strains, locus YPL153C, strain RAD53, hits give low values 0.897 | S. cerevisiae deletion strains, locus YPL204W, strain HRR25, hits give low values 0.907 | S. cerevisiae deletion strains, locus YPL209C, strain IPL1, hits give low values 0.973 | S. cerevisiae deletion strains, locus YPR025C, strain CCL1, hits give low values 0.975 | S. cerevisiae deletion strains, locus YPR106W, strain ISR1, hits give low values 0.961 | S. cerevisiae deletion strains, locus YPR111W, strain DBF20, hits give low values 0.952 | S. cerevisiae deletion strains, strain NNK1, hits give low values 0.956 | S. cerevisiae deletion strains, strain TSCII, hits give low values 0.977
